Results on twelve compounds are retold here after PubChem BioAssay (NCI).

Some test systems named below: SR leukemia; RPMI-8226 leukemia; OVCAR-8 ovarian; OVCAR-5 ovarian; OVCAR-4 ovarian; SK-OV-3 ovarian; IGROV1 ovarian; OVCAR-3 ovarian; HS 578T breast; NCI/ADR-RES ovarian.
Common to all, as to test: NCI-60 one-dose screen, 48 h (100 = growth as untreated, 0 = no growth, -100 = all killed)
Holding throughout (settings): 10 µM unless noted

“And” between values parts separate entries of the source, which are not always exact repeats. Equal entries are not always repeated. About 83,000 compounds went through this panel and 20% of them were active in at least one assay; those are over-represented in the sample as a whole.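 Testing used 96-well plates and a 48-hour single-concentration exposure. Example: -40 means 40% of the starting cells died.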 The source made the active and inactive calls. How the source made its calls: active means growth percent below 10; inactive means the rest.

Regarding `C/C=C(/C(=O)NC(N)=O)C(C)C`, the growth in the assay on SR leukemia was 88.7% (inactive); in the assay on RPMI-8226 leukemia it was 113% (inactive); with OVCAR-8 ovarian it was 96.2% (inactive); in the assay on OVCAR-5 ovarian it was 116% (inactive); in the assay on OVCAR-4 ovarian it was 119% (inactive); in the assay on SK-OV-3 ovarian, 99.4% (inactive). Further, the growth with IGROV1 ovarian is 114% (inactive); in the assay on OVCAR-3 ovarian, 104% (inactive); in the assay on HS 578T breast it was 107% (inactive); in the assay with NCI/ADR-RES ovarian, 107% (inactive).

`COc1cc(NCCCCCCCNC(C)C)c2nccc(C)c2c1`: the growth with SR leukemia was 80.1% (inactive) and 36.1% (inactive); in the assay with RPMI-8226 leukemia, 81.1% (inactive) and 92.7% (inactive); in the assay on OVCAR-8 ovarian, 86.4% (inactive) and 89.7% (inactive); in the assay with OVCAR-5 ovarian, 88.3% (inactive) and 96.9% (inactive); in the assay with OVCAR-4 ovarian, 15.8% (inactive); with SK-OV-3 ovarian, 93.8% (inactive) and 72.9% (inactive). Also, the growth with IGROV1 ovarian is 82.3% (inactive) and 85.9% (inactive); with OVCAR-3 ovarian, 22.8% (inactive) and 26.4% (inactive); in the assay with HS 578T breast, 95% (inactive) and 68.8% (inactive); in the assay on NCI/ADR-RES ovarian, 88.1% (inactive) and 84.6% (inactive).

As to `OCc1ccccc1F`, the growth is 92.6% (inactive) with SR leukemia; 106% (inactive) in the assay on RPMI-8226 leukemia; 83.3% (inactive) in the assay with OVCAR-8 ovarian; 76.9% (inactive) in the assay with OVCAR-5 ovarian; 97.5% (inactive) with OVCAR-4 ovarian; 87% (inactive) in the assay with SK-OV-3 ovarian. The growth in the assay on IGROV1 ovarian is 85.7% (inactive); in the assay on OVCAR-3 ovarian, 132% (inactive); with HS 578T breast, 109% (inactive); in the assay on NCI/ADR-RES ovarian, 75.7% (inactive).

As to `CC1CC(O)CC(C)(C)C1.CC1CC(O)CC(C)(C)C1.CC1CC(O)CC(C)(C)C1.CC1CC(O)CC(C)(C)C1.[Ti]` (stereo not given), the growth with SR leukemia was 81.1% (inactive); in the assay on RPMI-8226 leukemia it was 96.5% (inactive); in the assay with OVCAR-8 ovarian, 106% (inactive); with OVCAR-5 ovarian, 114% (inactive); in the assay on OVCAR-4 ovarian, 127% (inactive); with SK-OV-3 ovarian, 91.4% (inactive). For the same compound, the growth in the assay on IGROV1 ovarian was 101% (inactive); with OVCAR-3 ovarian, 122% (inactive); in the assay with HS 578T breast, 99.9% (inactive); in the assay with NCI/ADR-RES ovarian it was 99.1% (inactive).

Take `CC(=O)C[n+]1ccccc1Sc1ccc(Cl)cc1`: the growth was 57.4% (inactive) with SR leukemia; 84.7% (inactive) in the assay with RPMI-8226 leukemia; 92.8% (inactive) in the assay on OVCAR-8 ovarian; 148% (inactive) in the assay on OVCAR-5 ovarian; 93.7% (inactive) with OVCAR-4 ovarian; 109% (inactive) in the assay on SK-OV-3 ovarian. Further, the growth in the assay with IGROV1 ovarian was 101% (inactive); with OVCAR-3 ovarian it was 100% (inactive); in the assay on HS 578T breast, 84.3% (inactive); in the assay with NCI/ADR-RES ovarian, 111% (inactive).

For `CN(C)CC(CN(C)C)C(O)c1ccccc1` (stereo not given), the growth was 111% (inactive) with SR leukemia; 108% (inactive) in the assay on RPMI-8226 leukemia; 104% (inactive) in the assay on OVCAR-8 ovarian; 106% (inactive) in the assay with OVCAR-5 ovarian; 102% (inactive) with OVCAR-4 ovarian; 103% (inactive) with SK-OV-3 ovarian. Moreover, the growth was 106% (inactive) in the assay with IGROV1 ovarian, 115% (inactive) with OVCAR-3 ovarian, 108% (inactive) with HS 578T breast and 100% (inactive) in the assay with NCI/ADR-RES ovarian.

With `Clc1ccc2sc(-c3ccccc3)nc2c1`, the growth with SR leukemia is 83.1% (inactive); with RPMI-8226 leukemia it was 97% (inactive); in the assay with OVCAR-8 ovarian it was 87.9% (inactive); with OVCAR-5 ovarian it was 120% (inactive); in the assay with OVCAR-4 ovarian, 81.5% (inactive); in the assay with SK-OV-3 ovarian it was 83.6% (inactive). The growth is 101% (inactive) in the assay with IGROV1 ovarian, 98.6% (inactive) in the assay with OVCAR-3 ovarian, 68.7% (inactive) with HS 578T breast and 100% (inactive) with NCI/ADR-RES ovarian.

For `O=C(c1ccccc1)C1(Br)CCCCC1`, the growth with SR leukemia was 149% (inactive); with RPMI-8226 leukemia, 98.9% (inactive); in the assay on OVCAR-8 ovarian, 103% (inactive); with OVCAR-5 ovarian, 97% (inactive); with OVCAR-4 ovarian it was 105% (inactive); with SK-OV-3 ovarian, 108% (inactive). Besides, the growth with IGROV1 ovarian was 97.2% (inactive); in the assay with OVCAR-3 ovarian, 112% (inactive); in the assay on HS 578T breast, 97.3% (inactive); in the assay on NCI/ADR-RES ovarian, 91.5% (inactive).

For `CCCCCc1cc[n+](CC(=O)c2ccccc2)cc1`, the growth in the assay on SR leukemia is 115% (inactive) and 100% (inactive); with RPMI-8226 leukemia, 104% (inactive) and 107% (inactive); in the assay on OVCAR-8 ovarian it was 97.2% (inactive) and 99.3% (inactive); in the assay on OVCAR-5 ovarian, 97.6% (inactive) and 101% (inactive); with OVCAR-4 ovarian it was 110% (inactive) and 85.2% (inactive); in the assay on SK-OV-3 ovarian it was 101% (inactive) and 105% (inactive). In addition, the growth with IGROV1 ovarian was 91.6% (inactive) and 108% (inactive); with OVCAR-3 ovarian, 94.9% (inactive) and 105% (inactive); with HS 578T breast, 106% (inactive); in the assay with NCI/ADR-RES ovarian, 98.6% (inactive) and 103% (inactive).

For the compound `COC(=O)c1nc(N)nc(C(=O)OC)c1C(=O)c1cccc2ccccc12`, the growth is 105% (inactive) in the assay with SR leukemia; 109% (inactive) in the assay with RPMI-8226 leukemia; 117% (inactive) with OVCAR-8 ovarian; 103% (inactive) in the assay on OVCAR-5 ovarian; 108% (inactive) in the assay with OVCAR-4 ovarian; 121% (inactive) in the assay on SK-OV-3 ovarian. For the same compound, the growth was 117% (inactive) in the assay on IGROV1 ovarian, 132% (inactive) in the assay with OVCAR-3 ovarian, 108% (inactive) in the assay on HS 578T breast and 103% (inactive) in the assay with NCI/ADR-RES ovarian.

In the case of `O=COCCCc1ccccc1`, the growth with SR leukemia is 117% (inactive); with RPMI-8226 leukemia, 102% (inactive); in the assay with OVCAR-8 ovarian it was 99.2% (inactive); with OVCAR-5 ovarian it was 105% (inactive); with OVCAR-4 ovarian, 120% (inactive); in the assay on SK-OV-3 ovarian, 98.1% (inactive). In addition, the growth was 104% (inactive) with IGROV1 ovarian, 109% (inactive) in the assay on OVCAR-3 ovarian, 96.6% (inactive) in the assay on HS 578T breast and 108% (inactive) in the assay with NCI/ADR-RES ovarian.

Consider `O=C(/C=C/C=C/c1ccc2c(c1)OCO2)N1CCCCC1`, for which the growth with SR leukemia is 92.4% (inactive) and 86% (inactive); with RPMI-8226 leukemia it was 102% (inactive) and 124% (inactive); with OVCAR-8 ovarian it was 101% (inactive) and 97.4% (inactive); in the assay on OVCAR-5 ovarian, 96.4% (inactive); in the assay on OVCAR-4 ovarian, 103% (inactive) and 96.8% (inactive); in the assay on SK-OV-3 ovarian it was 101% (inactive) and 102% (inactive). Besides, the growth in the assay with IGROV1 ovarian is 105% (inactive) and 6.71% (active); in the assay on OVCAR-3 ovarian, 121% (inactive) and 104% (inactive); in the assay on HS 578T breast it was 104% (inactive) and 94.8% (inactive); with NCI/ADR-RES ovarian, 98% (inactive) and 106% (inactive).
